This is an account of results in PubChem BioAssay (NCATS).

Molecules are shown by their SMILES. Unmarked numbers belong to inactive results. Records with an inconclusive call do not appear. Activity calls are given as the source filed them. Calls follow the shape of the dose curve; as a rule, active = well fitted curve in the direction sought with a large enough effect; inconclusive = small, poorly fitted or top-dose-only effect, or another doubt; inactive = no such curve, though single readings can be large; an effect the other way counts as inactive or inconclusive.

A short description of test [1]: qHTS assay for measurement of the activity of small molecule inhibitors on Zika virus induced Caspase-3 activity in human astrocytoma cells (AID 1224859). The procedure, abridged: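 A cell-based luminescent caspase-3/7 assay used SNB-19 cells infected with ZIKV (2 FFU/cell) for 6 h following 1 h compound pretreatment.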
Test [2] can be described thus: qHTS assay to identify small molecule inhibitors of chordoma cells - UCH-1 (AID 1259355). Also: nearly all actives have a fitted effect of over 55% in size. The procedure, abridged: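 A 48hr growth-inhibition format: each drug tested at 15 concentrations together with added auranofin, camptothecin, doxorubicin, rubitecan and topotecan, with cell viability quantified as CellTiter-Glo luminescence.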
A general note: qHTS replaces the single test concentration by a dilution series.

Test [3] is described as follows: qHTS assay to identify small molecule inhibitors of chordoma cells - UCH-2 (AID 1259356). Also: series mostly up to about 46 µM.
The nature of test [4]: P-glycoprotein substrates identified in KB-8-5-11 adenocarcinoma cell line, qHTS therapeutic library screen (AID 1346987). Also: nearly all actives have a fitted effect of over 65% in size. Also: potency is read from the fitted curve at half-maximal effect. The procedure, abridged: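 Luminescence from CellTiter-Glo, read 5 min after addition, quantified survival of KB-8-5-11 (P-gp-overexpressing) cells exposed to compounds for 72 h. AC50 was derived from concentration-response curves.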
A short description of test [5]: NS1 protein of Zika virus - qHTS assay to identify small molecule inhibitors in human HEK 293 cells (AID 1347053). Also: series mostly up to about 46 µM; nearly all actives have a fitted effect of over 55% in size. In outline:
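TR-FRET signal from two anti-ZIKV NS1 antibodies quantified NS1 in HEK 293 cells 24 h after MR766 infection at MOI = 0.5; compounds were added 1 h before virus. Uninfected cells and infected cells defined the NS1 normalization range.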

A short description of test [6]: qHTS of pediatric cancer cell lines to identify multiple opportunities for drug repurposing: Primary screen for TC32 cells (AID 1347089). Also: nearly all actives have a fitted effect of over 60% in size. The procedure, abridged:
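In the primary qHTS, MIPE compounds were tested at 11 concentrations (0.78 nM to 46 µM) and NPC compounds at 8 (0.59 nM to 46 µM) on TC32 cells for 48 h. CellTiter-Glo luminescence gave viability.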

The nature of test [7]: qHTS of pediatric cancer cell lines to identify multiple opportunities for drug repurposing: Primary screen for DAOY cells (AID 1347090). Also: series mostly up to about 46 µM; nearly all actives have a fitted effect of over 55% in size. In outline: (§1)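 Eight- or eleven-point concentration series, 48 h treatment at 37 degrees C in growth media; readout CellTiter-Glo luminescence. Potency and efficacy were taken from the concentration-response curves.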
Test [8] can be described thus: qHTS of pediatric cancer cell lines to identify multiple opportunities for drug repurposing: Primary screen for SJ-GBM2 cells (AID 1347091). The procedure, abridged:
as §1

Test [9] in a line: qHTS of pediatric cancer cell lines to identify multiple opportunities for drug repurposing: Primary screen for A673 cells (AID 1347092). Also: nearly all actives have a fitted effect of over 45% in size. The procedure, abridged: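 48 h compound exposure, A673, 500-1,000 cells/well, 37 degrees C/5% CO2. MIPE: 11-point, 0.78 nM-46 µM; NPC: 8-point, 0.59 nM-46 µM (final). Readout CellTiter-Glo luminescence after 15 min RT.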
Test [10] in a line: qHTS of pediatric cancer cell lines to identify multiple opportunities for drug repurposing: Primary screen for BT-37 cells (AID 1347094). Also: series mostly up to about 57 µM. In outline: (§2)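 Primary screen of approved and investigational compounds on cells in growth media at 37 degrees C, 5% CO2. MIPE set at 11-point and NPC set at 8-point dilutions; viability scored by ATP-based luminescence at 48 hours.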
A short description of test [11]: qHTS of pediatric cancer cell lines to identify multiple opportunities for drug repurposing: Primary screen for NB-EBc1 cells (AID 1347095). In outline:
as §2

Test [12] is described as follows: qHTS of pediatric cancer cell lines to identify multiple opportunities for drug repurposing: Primary screen for SK-N-MC cells (AID 1347093). Also: series mostly up to about 46 µM. In outline: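 Metabolically active cells were quantified by ATP-dependent luminescence (CellTiter-Glo, 15 min at room temperature) following 48 h treatment. Cells had been plated at 500-1,000 per well and settled for 5 h beforehand.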

For the compound `O=C(O)CCC(=O)Nc1ccc(S(=O)(=O)Nc2nccs2)cc1`, in test [1], the compound was called inactive. For the same compound, the Potency result in [2], in test [3], in [4], in test [5], in [6] and in test [7] was “inactive” throughout. The Potency result in [8], in [9], in [10] and in [11] was “inactive” in each case.

Consider `CC(=O)Nc1ccc(OC(=O)c2ccccc2OC(C)=O)cc1`, for which the compound was called inactive in test [1]. In addition, the Potency entry in [2], in test [3], in test [4], in test [5], in [6] and in test [7] was “inactive” throughout. Besides, the Potency result in test [8], in [9], in [12], in [10] and in [11] was “inactive” throughout.

With `CN(C)CCC[C@@]1(c2ccc(F)cc2)OCc2cc(C#N)ccc21`, in test [1], the compound was called inactive. In addition, the Potency result in [2], in test [3], in test [4], in test [5], in test [6] and in test [7] was “inactive” in each case. Also, the Potency entry in test [8], in test [9], in [10] and in [11] was “inactive” each time.

As to `O=C(Nc1cccc(C2=NCCN2)c1)Nc1cccc(C2=NCCN2)c1`, in test [1], the compound was classed as inactive. Besides, the Potency result in test [2], in test [3], in test [4], in test [5], in test [6] and in [7] was “inactive” throughout. Also, the Potency result in test [8], in test [9], in [12], in test [10] and in test [11] was “inactive” each time.

Regarding `CC1=C(C(=O)O)N2C(=O)[C@@H](NC(=O)[C@H](N)c3ccccc3)[C@H]2SC1`, the result in [1] was inactive. For the same compound, the Potency entry in test [2], in [3], in test [4], in [5], in [6] and in test [7] was “inactive” in each case. Moreover, the Potency result in [8], in [9], in test [10] and in test [11] was “inactive” in each case.

As to `Cc1c[nH]c2ccccc12`, the compound was classed as inactive in test [1]. Further, the Potency entry in test [2], in test [3], in test [4], in [5], in test [6] and in [7] was “inactive” throughout. The Potency result in test [8], in test [9] and in test [10] was “inactive” each time.

Consider `C=CCN1CCc2nc(N)sc2CC1`, for which the compound was called inactive in [1]. In addition, the Potency result in test [2], in test [3], in [4], in test [5], in [6] and in test [7] was “inactive” each time. In addition, the Potency result in test [8], in test [9], in test [12] and in [11] was “inactive” in each case.

In the case of `NCc1ccccc1Sc1ccccc1CO`, in test [1], the outcome was inactive. The Potency entry in [2], in [3], in test [4], in test [5], in [6] and in test [7] was “inactive” each time. Moreover, the Potency result in test [8], in test [9], in test [12], in test [10] and in test [11] was “inactive” throughout.

For `CCOC(=O)Nc1ccc2c(c1)N(C(=O)CCN1CCOCC1)c1ccccc1S2`, the call in [1] was inactive. The Potency result in test [2], in [3], in test [4], in test [5], in test [6] and in test [7] was “inactive” throughout. For the same compound, the Potency result in test [8], in test [9], in test [12] and in test [11] was “inactive” each time.

On to `CN1CCC(OC(c2ccccc2)c2ccccc2)CC1`, for which the result in [1] was inactive. In addition, the Potency entry in [2], in [3], in test [4], in [5], in [6] and in [7] was “inactive” in each case. Further, the Potency result in [8], in [9], in [12], in test [10] and in test [11] was “inactive” in each case.

For the compound `CC(=O)NO`, the call in test [1] was inactive. For the same compound, the Potency entry in test [2], in [3], in test [4], in [5], in [6] and in [7] was “inactive” throughout. Further, the Potency entry in test [8], in test [9], in test [12] and in test [11] was “inactive” throughout.

With `NS(=O)(=O)Cc1noc2ccccc12`, the compound was called inactive in test [1]. For the same compound, the Potency result in [2], in test [3], in test [4], in [5], in test [6] and in [7] was “inactive” each time. The Potency result in [8], in [9], in test [12], in test [10] and in test [11] was “inactive” in each case.

As for `CC(=C(CCOC(=O)C(C)C)SSC(CCOC(=O)C(C)C)=C(C)N(C=O)Cc1cnc(C)nc1N)N(C=O)Cc1cnc(C)nc1N`, in [1], the compound was called inactive. Also, the Potency entry in [2], in test [3], in [4], in test [5], in test [6] and in test [7] was “inactive” throughout. The Potency result in [8], in test [9], in test [10] and in [11] was “inactive” throughout.

As for `O=C(O)CCc1nc2ccccc2[nH]1`, the compound was classed as inactive in test [1]. Moreover, the Potency result in test [2], in test [3], in test [4], in test [5], in test [6] and in [7] was “inactive” in each case. In addition, the Potency result in test [8], in test [9], in test [10] and in test [11] was “inactive” in each case.

With `CN(Cc1ccc(C(C)(C)C)cc1)Cc1cccc2ccccc12`, the compound was classed as inactive in [1]. The Potency result in test [2], in test [3], in test [4], in [5], in test [6] and in test [7] was “inactive” in each case. Moreover, the Potency entry in test [8], in [9], in test [10] and in test [11] was “inactive” throughout.

For `COc1cc(C)nc(-n2nc(C)cc2OC)n1`, the outcome in [1] was inactive. Besides, the Potency entry in test [2], in test [3], in test [4], in test [5], in test [6] and in test [7] was “inactive” each time. In addition, the Potency entry in test [8], in test [12], in test [10] and in test [11] was “inactive” throughout.

As to `C#C[C@]1(O)CC[C@H]2[C@@H]3CCC4=CC(=O)CC[C@@H]4[C@H]3CC[C@@]21CC`, in test [1], the call was inactive. The Potency result in [2], in test [3], in [5], in test [6], in test [7] and in test [8] was “inactive” each time. Moreover, the Potency result in test [12], in test [10] and in test [11] was “inactive” in each case. Moreover, in test [4], the Potency is 8.2 µM (active).

Turning to `CN(C)CCN1C(=O)c2ccccc2N(C)c2ccccc21`, the outcome in test [1] was inactive. In addition, the Potency entry in test [2], in test [3], in test [4], in test [5], in test [6] and in test [7] was “inactive” throughout. Besides, the Potency result in [8], in test [9] and in test [11] was “inactive” throughout.

In the case of `COc1ccc(CCN(C)CCCN2CCc3cc(OC)c(OC)cc3CC2=O)cc1OC`, the result in test [1] was inactive. The Potency result in test [2], in [3], in test [4], in test [5], in test [6] and in test [7] was “inactive” throughout. The Potency entry in test [8], in test [10] and in test [11] was “inactive” each time.

As for `O=C1C(O)=C(O)C(=O)C(O)=C1O`, in test [1], the compound was called inactive. Besides, the Potency result in test [2], in test [3], in test [4], in test [5], in [6] and in [7] was “inactive” throughout. For the same compound, the Potency entry in test [8], in [9] and in test [11] was “inactive” throughout.
